The values that follow come from PubChem BioAssay (Tox21).

Molecules are shown by their SMILES. The source made the active and inactive calls. The call rests on the fitted dose curve.
On the % scale 0 is the no-effect control and ±100 the full control effect.

Acetylcholinesterase (Homo sapiens), sequence (P22303 whole entry, looked up): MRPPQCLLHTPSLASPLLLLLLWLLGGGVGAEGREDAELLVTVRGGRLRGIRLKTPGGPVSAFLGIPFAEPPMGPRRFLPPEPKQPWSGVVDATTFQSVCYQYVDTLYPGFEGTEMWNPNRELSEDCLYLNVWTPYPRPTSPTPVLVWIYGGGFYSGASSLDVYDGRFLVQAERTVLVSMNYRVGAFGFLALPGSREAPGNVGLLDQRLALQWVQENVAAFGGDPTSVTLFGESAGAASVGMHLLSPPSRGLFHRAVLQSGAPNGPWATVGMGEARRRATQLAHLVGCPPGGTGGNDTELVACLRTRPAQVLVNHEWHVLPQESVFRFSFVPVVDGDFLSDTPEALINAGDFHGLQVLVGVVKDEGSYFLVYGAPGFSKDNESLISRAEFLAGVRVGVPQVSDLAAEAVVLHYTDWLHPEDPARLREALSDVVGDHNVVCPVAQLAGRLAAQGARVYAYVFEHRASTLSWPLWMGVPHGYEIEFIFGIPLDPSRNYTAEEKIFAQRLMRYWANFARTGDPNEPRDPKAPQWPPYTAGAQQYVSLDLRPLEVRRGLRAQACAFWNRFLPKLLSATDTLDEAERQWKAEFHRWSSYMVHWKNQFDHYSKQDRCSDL

The assay concerns the target Acetylcholinesterase (Homo sapiens) (UniProt P22303). As to the kind of experiment: Acetylcholinesterase (AChE) small molecule antagonists: enzyme-based qHTS assay with human liver microsomes (AID 1347399). Further: nearly all actives have a fitted effect of over 60% in size. The following applies: Potency: qHTS inhibition; outcome: qHTS inhibition; series mostly up to 115 µM; activity change, negative = inhibition: at the top concentration. In a few lines: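 Recombinant human AChE (50 mU/mL in the enzyme mix) and human liver microsomes (0.25 mg/mL final) were preincubated with compound and NADPH (0.25 mg/mL final) for 30 min at 37 C. Acetylthiocholine/DTNB was then added; thiocholine was read colorimetrically after 10 min at room temperature.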
(In general: Quantitative high-throughput screening tests each substance at several concentrations.)
In the case of `CC(C)[N+](C)(C)CC(O)COc1cccc2ccccc12` (stereo not drawn), the “activity change, negative = inhibition” value was 0% [at 53 µM] (inactive).

On to `CC(C)(C)c1nnc(NS(=O)(=O)c2ccc(N)cc2)s1`, for which the “activity change, negative = inhibition” value was 0.177% [at 53 µM] (inactive). As to `Cc1ccc(C(C)NC(=O)[C@@H](NC(=O)OC(C)C)C(C)C)cc1` (stereo partly drawn), the “activity change, negative = inhibition” value was -1.8% (inactive).

On to `CC(C)Nc1nc(N)nc(Cl)n1`, for which the “activity change, negative = inhibition” value was -1.46% (inactive). Take `C=CCOc1ccccc1OCC(O)CNC(C)C` (stereo not drawn): the outcome was inactive. Regarding `O=C(Nc1ccccc1)c1ccccc1O`, the “activity change, negative = inhibition” value was -2% (inactive). Same read-out and setting: as for `O=C(Cl)c1cccc([N+](=O)[O-])c1`, the figure is 2.15% (inactive). `CC12CC3CC(C)(C1)CC(N)(C3)C2`: the “activity change, negative = inhibition” value was 0.202% [at 53 µM] (inactive). Same read-out and setting: as for `CCCc1ccc(O)c(OC)c1`, the figure is 0% (inactive); as for `CC(C)COC(=O)CC(C(=O)OCC(C)C)S(=O)(=O)O` (stereo not drawn), -0.456% (inactive). Regarding `O=c1[nH]sc2ccccc12`, the “activity change, negative = inhibition” value was -4.09% (inactive).

On to `O=C1c2ccccc2C(=O)C1(O)O`, for which the “activity change, negative = inhibition” value is -2.33% (inactive). As for `CC(C)=CCNc1ncnc2c1ncn2[C@@H]1O[C@H](CO)[C@@H](O)[C@H]1O`, the “activity change, negative = inhibition” value was -0.157% [at 53 µM] (inactive).
